“And” between values parts separate entries of the source, which are not always exact repeats. Equal values may be shown once. Records with an inconclusive call do not appear. The source made the active and inactive calls. Calls come from the whole dose curve; as a rule, active = well fitted cell-killing curve with a large enough effect in the repeat runs; inconclusive = weak or mixed curves, or effect the other way; inactive = flat fitted curve, though single readings scatter.
Test: qHTS assay to identify small molecule agonists of the sonic hedgehog signaling (Shh) pathway - cell viability counter screen (AID 1259366); note: nearly all actives have a fitted effect of over 50% in size
Settings: NIH/3T3 Gli1-Luc viability, CellTiter-Fluor, 24 h; series mostly up to 92.4 µM; viability change, negative = cytotoxic: at the top concentration
Source text: National Center for Advancing Translational Sciences [NCATS]
NIH Chemical Genomics Center [NCGC]
U.S. Environmental Protection Agency [EPA]
National Institutes of Environmental Health Sciences [NIEHS]
National Toxicology Program [NTP]
U.S. Food and Drug Administration [FDA]
The sonic hedgehog (Shh) pathway is essential for normal embryonic development. Dysregulation of the Shh pathway can cause severe developmental defects in organs. Therefore chemicals that interfere with the pathway are potential developmental toxicants. A cell line designated 3T3Gli1-Luc (DMB/OARSA/CFSAN/FDA, Laurel, MD), a NIH/3T3 derived clone containing stably integrated Gli1-Luc reporter is used to detect chemical interference of the Shh pathway, by changes in the expression of the firefly Luc gene under the control of the Gli1 transcriptional response element. This cell line was used to screen Tox21 libraries for identifying and prioritizing the potential developmental toxicants that interfere Shh pathway. The cytotoxicity of the compounds was tested in parallel by measuring the cell viability using CellTiter-Fluor assay system (Promega, Madison, WI) in the same wells.
Tox21 Assay Protocol Summary:
3T3 Gli1-Luc cells were dispensed at 2,000 per well in 5uL of culture medium into white solid bottom 1536-well plates (Greiner Bio-One, Monroe, NC) using a Multidrop Combi (Thermo Scientific, Waltham, MA) dispenser. The assay plates were incubated at 37 C and 5% CO2 for 4hr, and then 23nL of compounds dissolved in DMSO and positive control were transferred using a Pintool station (Wako, San Diego, CA). The assay plates were incubated at 37C and 5% CO2 for 24hr. For viability read, after 23hr of compound treatment, 1uL of CellTiter-Fluor reagent (Promega Corporation, Madison, WI) was added to each well of the assay plates using Flying Reagent Dispenser (FRD, Aurora Discovery, San Diego, CA) and incubated the assay plates at 37C for 1hr. The fluorescence signal was quantified using a ViewLux plate reader (Perkin Elmer, Shelton, CT).
% is set by controls: 0 for no effect and ±100 for the full control effect; potency is the fitted concentration of half-maximal effect.

Structure (SMILES)	viability change, negative = cytotoxic	Potency
COCCC#N	0.225% (inactive)	
O=C(O)[C@H](O)[C@@H](O)C(=O)O	7.69% (inactive)	
c1ccc(N=NNc2ccccc2)cc1	-17.3% (inactive)	
O=[N+]([O-])c1ccccc1-c1ccccc1	1.56% (inactive)	
Cc1ccc([N+](=O)[O-])[c]2c1[O][Hg]2		2.66 µM (active)
O=C(NC(=O)c1ccccc1Cl)Nc1ccc(OC(F)(F)F)cc1	2.84% (inactive)	
O=P(Cl)(Cl)Cl	0.295% (inactive)	
CN(C)CCc1c[nH]c2ccccc12	6.28% (inactive)	
COP(=O)(OC)O/C(=C\Cl)c1cc(Cl)c(Cl)cc1Cl	10.7% (inactive)	
CC(=O)O.CC(=O)O.CC(=O)O.CC(=O)O.CC(=O)O.CC(=O)O.CC(=O)O.O.O.[Cr].[Cr].[Cr]	-3.09% (inactive)	
CC(C)Br	2.1% (inactive)	
Nc1nc(N)nc(Cl)n1	-2.55% (inactive)	
CC(C)N(C(=O)CCl)c1ccccc1		68.6 µM (active) and 9.69 µM (active)
CO/N=C(/C1=NOCCO1)c1ccccc1Oc1ncnc(Oc2ccccc2Cl)c1F	-14.7% (inactive)	
CC(O)C(=O)[O][Hg][c]1ccccc1 (stereo not given)		0.969 µM (active)
O=[N+]([O-])c1cccc2cccc([N+](=O)[O-])c12	7.59% (inactive)	
Cc1c([N+](=O)[O-])c(C)c([N+](=O)[O-])c(C(C)(C)C)c1[N+](=O)[O-]	5.23% (inactive)	
ClC1(Cl)C2(Cl)C3(Cl)C4(Cl)C(Cl)(Cl)C5(Cl)C3(Cl)C1(Cl)C5(Cl)C24Cl (stereo not given)	4.97% (inactive)	
Cc1ccc2cc3c(ccc4ccccc43)c3c2c1CC3	0.854% [at 42.5 µM] (inactive)	
[O]=[Cr][O][Cr]=[O]	2.93% (inactive)	

Structure (SMILES)	viability change, negative = cytotoxic	Potency
Oc1ccc([C@H]2CNCc3c2ccc(O)c3O)cc1O	-22.7% [at 42.5 µM] (inactive)	
COc1cnc(OC)n2nc(NS(=O)(=O)c3c(OCC(F)F)cccc3C(F)(F)F)nc12	-18.2% (inactive)	
CSC(=O)c1c(C(F)F)nc(C(F)(F)F)c(C(=O)SC)c1CC(C)C	-2.55% (inactive)	
CCC[CH2][Sn]([CH2]CCC)([CH2]CCC)[CH2]CCC		13.7 µM (active)
C=CCBr	1.91% (inactive)	
CCN(CC)C(=S)S		38.9 µM (active) and 13.6 µM (active) and 27.3 µM (active)
CCO/N=C(\CC)C1=C(O)CC(c2c(C)cc(C)cc2C)CC1=O (stereo not given)	2.86% (inactive)	
CN(C)C(=S)SSC(=S)N(C)C		427 nM (active) and 545 nM (active) and 422 nM (active)
CCC[CH2][Sn]([CH2]CCC)([O]C(C)=O)[O]C(C)=O		6.17 µM (active)
N#CSCc1ccccc1	12.3% (inactive)	
CC1(C)[C@H](/C=C2\CCSC2=O)[C@@H]1C(=O)OCc1coc(Cc2ccccc2)c1	2.54% (inactive)	
OCC(Br)CBr (stereo not given)	-3.51% (inactive)	
Cc1c([N+](=O)[O-])cc2c(c1[N+](=O)[O-])C(C)(C)CC2(C)C	-0.374% (inactive)	
O=C(O)CCCCCCNC1c2ccccc2CCc2ccccc21	0% [at 42.5 µM] (inactive)	
[O]=[Cr](=[O])([OH])[O][Cr](=[O])(=[O])[OH]		30.9 µM (active) and 30.6 µM (active)
Oc1cc(Cl)c(Cl)c(Cl)c1Cl	-18.6% (inactive)	
CSC(C)(C)/C=N/O	10.4% (inactive)	
C[C@]12CC[C@H]3[C@@H](CCC4=CC(=O)CC[C@@H]43)[C@@H]1CC[C@@H]2OC(=O)CCc1ccco1	15.3% [at 42.5 µM] (inactive)	
O=C(NC(=O)c1c(F)cccc1F)Nc1ccc(Oc2ccc(C(F)(F)F)cc2Cl)cc1F	14.1% (inactive)	
N#Cc1c[nH]cc1-c1cccc2c1OC(F)(F)O2	-17.1% (inactive)	

Reference: PubChem BioAssay (Tox21)
